Laboratory results taken from PubChem BioAssay (NCI).
This is part of a sample that, as a whole, favours compounds with a hit. Of some 83,000 tested, about 20% had one in any assay.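 Each cell line was grown in a 96-well plate and treated with one concentration of compound for 48 hours. Values below 10 were considered active.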 The source made the active and inactive calls.

Assays:
Assay in all cases: NCI-60 one-dose screen, 48 h (100 = growth as untreated, 0 = no growth, -100 = all killed)
Settings in all cases: 10 µM unless noted
SR leukemia = system: SR leukemia
RPMI-8226 leukemia = system: RPMI-8226 leukemia
OVCAR-8 ovarian = system: OVCAR-8 ovarian
OVCAR-5 ovarian = system: OVCAR-5 ovarian
OVCAR-4 ovarian = system: OVCAR-4 ovarian
IGROV1 ovarian = system: IGROV1 ovarian
OVCAR-3 ovarian = system: OVCAR-3 ovarian
HS 578T breast = system: HS 578T breast
T-47D breast = system: T-47D breast
BT-549 breast = system: BT-549 breast
SW-620 colon = system: SW-620 colon
MCF7 breast = system: MCF7 breast
HCT-116 colon = system: HCT-116 colon
HCC-2998 colon = system: HCC-2998 colon
KM12 colon = system: KM12 colon
MDA-MB-468 breast = system: MDA-MB-468 breast
SK-OV-3 ovarian = system: SK-OV-3 ovarian
MDA-MB-435 melanoma = system: MDA-MB-435 melanoma
NCI/ADR-RES ovarian = system: NCI/ADR-RES ovarian

Measured: growth

CCOC(=O)/C=C/c1cccc2c1C(=O)NC(C)(c1cc3cc(Cl)ccc3oc1=O)N2 (stereo unspecified)
active: SR leukemia 1.88% | MDA-MB-468 breast 3.88%
inactive: RPMI-8226 leukemia 17.7% | OVCAR-8 ovarian 39.1% | OVCAR-5 ovarian 50.4% | OVCAR-4 ovarian 36.7% | IGROV1 ovarian 13% | OVCAR-3 ovarian 34.4% | HS 578T breast 41% | T-47D breast 16.3% | BT-549 breast 24.7% | SW-620 colon 40.9% | MCF7 breast 26.5% | HCT-116 colon 17.6% | HCC-2998 colon 38.7% | KM12 colon 26%

CC(=O)c1cc(C(=O)c2ccccc2)n2c1ccc1ccccc12
inactive: SR leukemia 81.4% | RPMI-8226 leukemia 95.6% | OVCAR-8 ovarian 99% | OVCAR-5 ovarian 103% | SK-OV-3 ovarian 85.8% | IGROV1 ovarian 88.6% | OVCAR-3 ovarian 112% | HS 578T breast 94.1% | T-47D breast 83.5% | BT-549 breast 73% | MDA-MB-435 melanoma 108% | SW-620 colon 99.3% | HCT-116 colon 82.4% | HCC-2998 colon 121% | KM12 colon 83.1% | MDA-MB-468 breast 93.9%

COc1ccc([C@H](C)Nc2nc(Cl)nc3ccccc23)cc1
inactive: SR leukemia 17.9% | RPMI-8226 leukemia 23.6% | OVCAR-8 ovarian 56.4% | OVCAR-5 ovarian 54.7% | OVCAR-4 ovarian 62.9% | IGROV1 ovarian 63.2% | OVCAR-3 ovarian 78.7% | NCI/ADR-RES ovarian 21.5% | T-47D breast 49.4% | BT-549 breast 60.3% | MDA-MB-435 melanoma 45.8% | MCF7 breast 28.8% | HCT-116 colon 20.9% | HCC-2998 colon 93.6% | KM12 colon 43% | MDA-MB-468 breast 15.1%

COc1cc(/C=C/C(=O)c2ccccc2)ccc1Oc1nc(Nc2ccc(F)cc2)nc(N(C)C)n1
active: SR leukemia 1.38% | RPMI-8226 leukemia -8.57% | BT-549 breast -6.57% | SW-620 colon -0.837% | MCF7 breast 5.96% | HCT-116 colon -83.1%
inactive: OVCAR-8 ovarian 22.1% | OVCAR-5 ovarian 49.1% | SK-OV-3 ovarian 79.7% | IGROV1 ovarian 48.8% | OVCAR-3 ovarian 39.4% | HS 578T breast 36.2% | NCI/ADR-RES ovarian 11.3% | T-47D breast 13% | MDA-MB-435 melanoma 24.9% | HCC-2998 colon 59% | KM12 colon 40.8% | MDA-MB-468 breast 21.5%

COc1c(F)ccc(C(=O)Nc2ccc3nc(NC(=O)C4CCCN(S(=O)(=O)c5cccc(Cl)c5)C4)sc3c2)c1F (stereo unspecified)
inactive: SR leukemia 44.5% | RPMI-8226 leukemia 42.8% | OVCAR-8 ovarian 98.8% | OVCAR-5 ovarian 102% | OVCAR-4 ovarian 83.1% | IGROV1 ovarian 81.6% | OVCAR-3 ovarian 105% | HS 578T breast 62.6% | NCI/ADR-RES ovarian 80.5% | T-47D breast 53.1% | BT-549 breast 76% | MDA-MB-435 melanoma 90.9% | SW-620 colon 98.6% | HCT-116 colon 64.4% | HCC-2998 colon 102% | KM12 colon 82.2% | MDA-MB-468 breast 88.8%

CCCCSc1nc(Nc2ccc(S(N)(=O)=O)cc2)c(C#N)c(-c2ccc(Cl)cc2)n1
inactive: SR leukemia 19.4% | RPMI-8226 leukemia 52.7% | OVCAR-5 ovarian 51.5% | IGROV1 ovarian 37.5% | OVCAR-3 ovarian 54.1% | HS 578T breast 64.8% | NCI/ADR-RES ovarian 16.4% | T-47D breast 75.5% | BT-549 breast 96.1% | MDA-MB-435 melanoma 56.2% | HCC-2998 colon 64% | KM12 colon 74.7% | MDA-MB-468 breast 76%
active: OVCAR-8 ovarian -2.51% | OVCAR-4 ovarian 2.66% | HCT-116 colon 1.12%

N/C(=N\c1nc2ccccc2s1)NC(=O)Nc1ccccc1Br
active: RPMI-8226 leukemia -0.145% | OVCAR-8 ovarian -55.7% | OVCAR-5 ovarian -17% | SK-OV-3 ovarian -6.97% | OVCAR-3 ovarian -72.3% | HS 578T breast -5.34% | NCI/ADR-RES ovarian -57.1% | BT-549 breast -7.4% | MDA-MB-435 melanoma -63.9% | SW-620 colon 5.64% | MCF7 breast 8.24% | HCT-116 colon -51.4% | HCC-2998 colon -21% | KM12 colon -48.2% | MDA-MB-468 breast -29.3%
inactive: SR leukemia 12.1% | IGROV1 ovarian 11.5% | T-47D breast 45.3%

CC1(C)CC[C@]2(C(=O)O)CC[C@]3(C)C(=CCC4[C@@]5(C)C[C@@H](O)[C@@H]6OC(c7ccccc7F)OC[C@@]6(C)C5CC[C@]43C)C2C1 (stereo partly specified)
inactive: RPMI-8226 leukemia 10% | OVCAR-8 ovarian 12% | OVCAR-5 ovarian 28.2% | SK-OV-3 ovarian 12.7% | IGROV1 ovarian 20% | HS 578T breast 21.6% | T-47D breast 21.3% | MDA-MB-435 melanoma 17.4% | SW-620 colon 14.6% | HCC-2998 colon 11.1%
active: SR leukemia 7.37% | OVCAR-3 ovarian -11% | NCI/ADR-RES ovarian 6.19% | BT-549 breast -15.9% | MCF7 breast 4.83% | HCT-116 colon -0.989% | KM12 colon 7.3% | MDA-MB-468 breast 5.82%

Cc1c(C(=O)NNC(=O)Nc2ccc(Cl)cc2)nnn1-c1ccc(Br)cc1
inactive: SR leukemia 89.9% | RPMI-8226 leukemia 98.7% | OVCAR-8 ovarian 101% | OVCAR-5 ovarian 102% | OVCAR-4 ovarian 86.4% | IGROV1 ovarian 97.6% | OVCAR-3 ovarian 116% | NCI/ADR-RES ovarian 94.4% | T-47D breast 88.8% | BT-549 breast 102% | MDA-MB-435 melanoma 99.7% | MCF7 breast 85% | HCT-116 colon 90.7% | HCC-2998 colon 106% | KM12 colon 103% | MDA-MB-468 breast 91%
